Hits are enriched below; roughly 11% of the tested compounds scored in any of these assays.
HEK293 tox: kills HEK 293 cells | HEK 293 viability, ATP luminescence (CellTiter-Glo), 48-72 h | hit rate 6.6% among 94,000 | Potency, µM (highest dose often 115 µM), inactives show at the highest dose activity change, negative = cytotoxicity, usual class: inhibitors; also: % is scaled to controls: 0 for no effect and ±100 for the full control effect; nearly all actives have a fitted effect of over 60% in size
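qHTS cytotoxicity; HEK 293, 250 cells/well; compound pinned; 48 or 72 hr, 37 degree Celsius, 5% CO2, 95% humidity; CellTiter-Glo, 10 min RT; luminescence (ATP).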
NIH3T3 tox: cytotoxic compounds in NIH 3T3 cells; Potency, µM (doses to about 96.7 µM), inactives show at the top dose activity change, negative = cytotoxicity, most hits filed as inhibitors; NIH 3T3 viability, CellTiter-Glo ATP luminescence, 48-72 h; hit rate 4.3% among 94,000; also: % is scaled to controls: 0 for no effect and ±100 for the full control effect; nearly all actives have a fitted effect of over 55% in size
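Luminescent ATP readout (CellTiter-Glo, 10 min RT) after 48 or 72 hr compound exposure of NIH 3T3 cells seeded at 400 cells/well in 1536-well format; quantitative HTS.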
hNpr1 antagonist: blocks ANP-stimulated signaling of human Npr1 receptor. hit rate 1.6% among 76,000. HEK293 hNpr1 GloSensor cGMP, ANP-stimulated luminescence. AID 1347048. P16066. Potency, µM (titrated, usually from 46.3 µM), for the others: at the highest dose activity change, negative = inhibition, actives largely listed as inhibitors; calls by dose curve; also: % is scaled to controls: 0 for no effect and ±100 for the full control effect; nearly all actives have a fitted effect of over 60% in size
Target sequence (P16066 whole entry, looked up): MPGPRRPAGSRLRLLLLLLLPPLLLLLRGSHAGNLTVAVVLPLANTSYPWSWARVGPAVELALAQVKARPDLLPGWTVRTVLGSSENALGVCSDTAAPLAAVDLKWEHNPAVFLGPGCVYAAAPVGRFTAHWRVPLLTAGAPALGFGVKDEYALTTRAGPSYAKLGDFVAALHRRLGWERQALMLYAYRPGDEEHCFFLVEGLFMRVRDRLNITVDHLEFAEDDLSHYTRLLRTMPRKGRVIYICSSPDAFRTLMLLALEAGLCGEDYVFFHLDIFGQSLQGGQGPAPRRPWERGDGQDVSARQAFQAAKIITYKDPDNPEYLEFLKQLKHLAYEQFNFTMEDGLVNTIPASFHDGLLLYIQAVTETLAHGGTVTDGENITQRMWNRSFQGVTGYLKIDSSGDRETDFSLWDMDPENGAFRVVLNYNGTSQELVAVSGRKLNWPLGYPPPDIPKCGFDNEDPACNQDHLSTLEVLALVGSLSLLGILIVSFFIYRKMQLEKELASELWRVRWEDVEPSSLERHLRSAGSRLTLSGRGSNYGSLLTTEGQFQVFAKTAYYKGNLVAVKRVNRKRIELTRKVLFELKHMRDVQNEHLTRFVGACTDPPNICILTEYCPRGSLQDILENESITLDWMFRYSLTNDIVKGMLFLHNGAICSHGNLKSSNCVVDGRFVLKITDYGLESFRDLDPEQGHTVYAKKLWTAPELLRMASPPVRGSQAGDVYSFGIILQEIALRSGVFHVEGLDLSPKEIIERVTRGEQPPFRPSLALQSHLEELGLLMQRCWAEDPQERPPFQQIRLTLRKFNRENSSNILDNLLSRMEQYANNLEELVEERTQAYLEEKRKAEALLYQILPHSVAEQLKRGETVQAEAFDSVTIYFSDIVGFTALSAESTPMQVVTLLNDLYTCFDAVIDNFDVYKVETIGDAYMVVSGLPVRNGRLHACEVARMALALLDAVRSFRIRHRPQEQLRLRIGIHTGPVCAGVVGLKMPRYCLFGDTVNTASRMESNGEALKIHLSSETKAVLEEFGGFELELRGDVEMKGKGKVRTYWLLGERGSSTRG
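HEK293 cells stably expressing human Npr1 and cGMP GloSensor pGS-40F, loaded 2 h with 2% GloSensor reagent, given compound 30 min at room temperature. Luminescence read before and 20 min after 0.1 nM hNppA.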
FLuc inh: inhibitors of firefly (Photinus pyralis) luciferase. P08659. Potency, µM (highest dose often 115 µM), actives largely listed as inhibitors. purified P. pyralis luciferase, luminescence, biochemical. hit rate 2.5% among 76,000. AID 1347043; also: % is scaled to controls: 0 for no effect and ±100 for the full control effect; nearly all actives have a fitted effect of over 65% in size
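Cell-free enzyme assay, 10nM P. pyralis luciferase, luciferin and ATP each at 10uM. Inhibition profiled over a 6-point titration, read as luminescence.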
NPR1 antag cnf: confirmation of human Npr1 natriuretic peptide receptor antagonists | shares compounds with hNpr1 antagonist | HEK293 hNpr1 cGMP GloSensor luminescence, ANP-stimulated | Potency, µM (titrated, usually from 57.6 µM), without a hit: top-dose activity change, negative = inhibition, actives largely listed as inhibitors | hit rate 76% among 1,400 | AID 1347044; calls by dose curve; also: nearly all actives have a fitted effect of over 70% in size
NPR2 antag: selectivity test of Npr1 antagonists against human Npr2. HEK293 hNpr2 GloSensor cGMP luminescence, CNP-stimulated. shares compounds with hNpr1 antagonist. AID 1347046. Potency, µM (highest dose often 57.6 µM), for inactives: at the highest dose activity change, negative = inhibition, actives largely listed as inhibitors. hit rate 67% among 1,400; calls by dose curve; also: nearly all actives have a fitted effect of over 70% in size
FLuc inh counter: FLuc enzyme inhibition, Npr1 counter-screen | shares compounds with hNpr1 antagonist | AID 1347047 | purified FLuc enzyme, luminescence, Km substrate | hit rate 0.7% among 1,400 | Potency, µM (titrated, usually from 57.6 µM), without a hit: at the highest dose activity change, negative = inhibition, actives largely listed as inhibitors; also: series mostly up to about 58 µM; 0% is about no effect
GloSensor cGMP: counter-screen for Npr1 antagonists: GloSensor control cell line; shares compounds with hNpr1 antagonist; HEK293 GloSensor cGMP, SNP-stimulated, luminescence; Potency, µM (series often up to 57.6 µM), without a hit: top-dose activity change, negative = inhibition, most hits filed as inhibitors; hit rate 69% among 1,400; calls by dose curve; also: % is scaled to controls: 0 for no effect and ±100 for the full control effect; nearly all actives have a fitted effect of over 70% in size
* = called active by the depositor; i = inactive; ? = inconclusive; . = no result shown; [ ] = remark or other dose. Unless noted, calls follow the shape of the dose curve; as a rule, active = well fitted curve in the direction sought with a large enough effect; inconclusive = small, poorly fitted or top-dose-only effect, or another doubt; inactive = no such curve, though single readings can be large; an effect the other way counts as inactive or inconclusive. Potency is read from the fitted curve at half-maximal effect.

SMILES | HEK293 tox | NIH3T3 tox | hNpr1 antagonist | FLuc inh | NPR1 antag cnf | NPR2 antag | FLuc inh counter | GloSensor cGMP
O=C(NCc1ccc(F)cc1)c1cc(-c2ccc(Cl)cc2Cl)c2cccn2n1 | ? | -29.3% | . | . | . | . | . | .
Cc1csc(NC(=O)[C@@H]2C[C@H](c3ccc(F)cc3)N(Cc3ccccc3Cl)C2)n1 | ? | ? | ? | i | . | . | . | .
Cc1ccc(C(=O)N2CCC(Cc3nc(-c4ccc(F)cc4)no3)CC2)cn1 | ? | ? | 1.12µM* | i | 1.37µM* | 1.93µM* | 2.3% | 1.53µM*
Cc1cc(=O)n(CC(=O)Nc2cccc(C#N)c2)c(N2CCc3ccccc3C2)n1 | ? | ? | -5.3% | i | . | . | . | .
O=C(c1ccc(C(F)(F)F)cc1)N1CCCC(C(=O)N2CCC(c3nc4ncccc4[nH]3)CC2)C1 (stereo unspecified) | -7.4% | -7.3% | . | . | . | . | . | .
COc1ccc(Cl)cc1-c1ccc2c(c1)C(=O)N1CCN(C(=O)COc3ccccc3)C[C@@H]1C(=O)N2 | ? | ? | -14.8% | i | . | . | . | .
Cc1nn2c(c1-c1ccccc1Oc1ccccc1)N(Cc1cccc(O)c1)CCC2 | 22.4µM* | 14.1µM* | 2.51µM* | i | 11.1µM* | 25µM* | 0.3%[86.2 µM] | 11.1µM*
O=C(c1cc(F)ccc1F)N1CCC(Cc2nc(-c3ccccc3)no2)CC1 | ? | ? | 5.62µM* | i | 7.69µM* | 9.68µM* | -14.7% | 8.62µM*
O=C(NC1CCCCCCC1)c1nnn2c1COC(c1ccc(F)cc1)C2 (stereo unspecified) | ? | ? | ? | i | ? | ? | -1.1% | ?
CCC(=O)N1Cc2ccccc2CC2(CCCN2CC2CCCC2)C1 (stereo unspecified) | ? | -4.0% | . | . | . | . | . | .
COc1ccc(C2Cn3nnc(C(=O)N4CCN(C(=O)c5ccccc5Cl)CC4)c3CO2)cc1 (stereo unspecified) | ? | ? | ? | i | . | . | . | .
COc1cccc(CC(=O)N2CCCC(CN3CCCC3)CC2)c1 (stereo unspecified) | -7.8% | 2.8% | -16.6% | i | . | . | . | .
COc1cccc(CCC2CCCN(C(=O)c3ccsc3)C2)c1 (stereo unspecified) | ? | ? | 1.2% | i | . | . | . | .
COc1ccc(OC)c(CNC(=O)c2ccc(-c3ccc(N4CCSCC4)nc3)cc2)c1 | ? | ? | 7.08µM* | i | 6.85µM* | 6.85µM* | -20.8% | 6.11µM*
Cc1cccc(CN2CCCn3nc(C)c(-c4ccccc4-c4ccccc4)c32)n1 | ? | 12.6µM* | 15.8µM* | i | 11.1µM* | 28µM* | -1.6%[86.2 µM] | 7.89µM*
CN(C)c1ccc(CN2CCCC3(C2)C(=NC2CCCC2)NC(=O)N3c2cc(F)cc(F)c2)cc1 (stereo unspecified) | -25.1% | -29.6% | . | . | . | . | . | .
O=C(Cc1ccc(F)cc1)NC1CCN(c2cc(-c3ccccc3)[nH]n2)CC1 | ? | ? | -27.6% | i | . | . | . | .
CCOc1ccccc1C1NC(=O)N(CC(=O)Nc2cccc(C(F)(F)F)c2)C2=C1C(=O)OC2 (stereo unspecified) | ? | 44.7µM* | ? | i | ? | -27.1% | -9.0% | ?
Cc1cccc(C)c1-c1nc(C(=O)NCc2ccsc2)n2ccccc12 | ? | ? | -1.7% | i | . | . | . | .
Cc1ccc(-c2noc(CCCC(=O)N3CCC(CCOc4ccccc4F)C3)n2)cc1 (stereo unspecified) | ? | ? | 4.47µM* | i | 17.2µM* | 19.3µM* | -2.6% | 15.3µM*
COc1ccc(C(=O)N2CCC3(CC2)N=C(c2ccc(Cl)cc2)NO3)cc1OC | ? | -28.6% | 11.2µM* | i | 10.9µM* | 12.2µM* | 0.2% | 9.68µM*
O=C(c1ccncc1)N1CCC(CCOc2ccc(F)cc2)C1 (stereo unspecified) | ? | ? | -21.4% | i | . | . | . | .
O=C(Nc1cc(F)cc(C(F)(F)F)c1)N1CCCOC(Cn2cccn2)C1 (stereo unspecified) | ? | ? | 12.6µM* | i | 21.7µM* | 21.7µM* | 2.8% | 19.3µM*
CCCCCC(=O)N1[C@@H](c2ccco2)[C@@H](C(=O)OCC)C[C@]12CCCCNC2=O | -29.1% | ? | . | . | . | . | . | .
COc1ccccc1-c1cnc(Nc2cc(F)cc(N3CCOCC3)c2)c2c1CCO2 | ? | ? | -3.7%[70.6 µM] | i | . | . | . | .
SMILES | HEK293 tox | NIH3T3 tox | hNpr1 antagonist | FLuc inh | NPR1 antag cnf | NPR2 antag | FLuc inh counter | GloSensor cGMP
O=C(NCCc1cnc[nH]1)c1nc(-c2ccccc2)cc2[nH]ccc12 | ? | ? | -12.8%[70.6 µM] | i | . | . | . | .
CCCCCC(=O)N1CCC(=O)N(C)C[C@H]2COc3ccc(C)cc3[C@H]21 | -23.0% | ? | . | . | . | . | . | .
O=C(c1ccccc1)N1CCC2(CC1)N=C(c1ccc(Br)cc1)NO2 | ? | ? | 15.8µM* | i | 27.3µM* | ? | 0.6% | ?
O=C(Nc1ccc(Cl)cc1)N1Cc2[nH]cnc2C[C@H]1c1nc(-c2ccccc2)no1 | 79.4µM* | 31.6µM* | -21.8%[70.6 µM] | i | ? | ? | ? | -26.3%[86.2 µM]
O=C(NCc1cccnc1)c1cnc2c(c1)N([S+](=O)([O-])c1cccnc1)CCC2 | -12.9%[172 µM] | ? | 3.0%[70.6 µM] | i | . | . | . | .
COc1ccccc1-c1ncc(CNc2cc(C3CC(O)C3)ncn2)s1 (stereo unspecified) | 31.6µM* | -64.2% | 7.08µM* | i | 8.62µM* | 12.2µM* | -27.1% | 6.85µM*
COc1ccccc1C(=O)N1CCN(C(=O)c2nnn3c2COC(c2ccc(C)cc2)C3)CC1 (stereo unspecified) | ? | ? | ? | i | ? | -27.9% | 0.6% | ?
Cc1cccc(OCCc2noc(C3CCCCN3S(=O)(=O)c3cn(C)cn3)n2)c1 (stereo unspecified) | ? | -14.0% | -5.4% | i | . | . | . | .
CC(C)c1ccc(CN2CCC3(CC2)OCCN(c2ccc(F)cc2)C3=O)cc1 | ? | ? | 22.4µM* | i | 35.3µM* | 31.4µM* | -1.9%[86.2 µM] | 35.3µM*
